Laboratory results: paper PMC5540273 (PLoS ONE, 2017)

Columns and labels:
Settings in all cases: concentration: 1 μM, replicates: in singlicate; n = 1
p38-beta = system: T1, p38-beta
T1 construct: gene MAPK11

p38-delta = system: p38-delta
p38-gamma = system: T2, p38-gamma
T2 construct: gene MAPK12
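Note: KINOMEscan kinase panel screen.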

Row | Compound | %Inh (p38-beta) | %Inh (p38-delta) | %Inh (p38-gamma)
1 | C[C@H]1CC[C@@H](C(=O)Nc2ccccc2)CN1c1cc(-c2ccc3c(N)n[nH]c3c2)nc(N)n1 [GSK2283293] | 0% | 0% | 51%
2 | CC(C)(C)c1ccc(-n2cnc3c(N)ncnc32)cc1 [SKF-97263] | 0% | 11% | 32%
3 | O=C(CCO)NCCn1ccc2ncnc(Nc3ccc(Oc4cccc(C(F)(F)F)c4)c(Cl)c3)c21 | 0% | 10% | 5%
4 | NC(=O)c1sc(-n2cnc3ccccc32)cc1OCc1ccccc1F [GSK1024306] | 1% | 0% | 0%
5 | FC(F)(F)c1ccc(-c2nn3ncccc3c2-c2ccnc(Nc3cccc(C(F)(F)F)c3)n2)cc1 [GW828205] | 0% | 3% | 41%
6 | O=c1cc(N2CCOCC2)nc2n(Cc3cccc(Cl)c3)ccn12 [GSK2296823] | 0% | 38% | 56%
7 | Cl.Cn1ccc(-c2cccc(Nc3ccnc4cc(-c5nccs5)ccc34)c2)n1 [GW525701] | 0% | 23% | 14%
8 | C[C@@H]1CCN(C(=O)CO)C[C@@H]1N(C)c1ncnc2[nH]ccc12 | 5% | 13% | 1%
9 | Clc1ccc(-c2cc(-c3c[nH]nc3-c3ccccn3)ccn2)cc1 [GW681251] | 0% | 25% | 0%
10 | Nc1nc(-c2ccc3c(N)n[nH]c3c2)cc(N2CCC[C@@H](C(=O)Nc3ccccc3)C2)n1.O=C(O)C(F)(F)F.O=C(O)C(F)(F)F [GSK2288359] | 0% | 18% | 27%
